Experimental data: the supplement of paper PMC7411054

Legend:
Assay in all cases: phenotypically active (imaging signature differs from DMSO and reproducible) at any of 0.3-9 uM (binary (1 = active, 0 = inactive)); higher = active
Settings in all cases: treatment time: 24 h
[1] = test system: A549-ACTB-RAB5A
In short: (§1)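 Four wells per concentration (0.3, 1, 3 or 9 µM) were treated for 24 h in each of fifteen gene-edited reporter lines from A549, HepG2 and WPMY1 cells, then imaged live. After normalising live-cell features to solvent control wells, deviation was defined as ≥3 of 4 wells lying past the 95th percentile of control Euclidean distances. Reproducibility was defined as a median replicate Pearson correlation above the 95th percentile of non-replicates. Both had to hold for phenotypic activity.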

[2] = test system: A549-CANX-COX4
In short: as §1

[3] = test system: A549-GM130-SQSTM1
In short: as §1

[4] = test system: A549-TP53BP1-CLTA
In short: as §1

[5] = test system: A549-TUBA1B-RELA
In short: as §1

[6] = test system: HepG2-ACTB-RAB5A
In short: as §1

[7] = test system: HepG2-CANX-COX4
In short: as §1

[8] = test system: HepG2-GM130-SQSTM1
In short: as §1

[9] = test system: HepG2-TP53BP1-CLTA
In short: as §1

[10] = test system: HepG2-TUBA1B-RELA
In short: as §1

[11] = test system: WPMY1-ACTB-RAB5A
In short: as §1

[12] = test system: WPMY1-CANX-COX4
In short: as §1

[13] = test system: WPMY1-GM130-SQSTM1
In short: as §1

[14] = test system: WPMY1-TP53BP1-CLTA
In short: as §1

[15] = test system: WPMY1-TUBA1B-RELA
In short: as §1

Measured: phenotypically active

C#C[C@]1(O)CC[C@H]2[C@@H]3CCC4=Cc5oncc5C[C@]4(C)[C@H]3CC[C@@]21C [danazol]
inactive: [1] 0 | [2] 0 | [3] 0 | [4] 0 | [5] 0 | [6] 0 | [7] 0 | [8] 0 | [9] 0 | [10] 0 | [11] 0 | [12] 0 | [13] 0 | [14] 0 | [15] 0

COCCc1ccc(OCC(O)CNC(C)C)cc1 (stereo not given) [metoprolol]
inactive: [1] 0 | [2] 0 | [3] 0 | [4] 0 | [5] 0 | [6] 0 | [7] 0 | [8] 0 | [9] 0 | [10] 0 | [11] 0 | [12] 0 | [13] 0 | [14] 0 | [15] 0

Cn1cnc2c(NCc3ccccc3)nc(NCCO)nc21 [Olomoucine]
inactive: [1] 0 | [2] 0 | [3] 0 | [4] 0 | [5] 0 | [6] 0 | [7] 0 | [8] 0 | [9] 0 | [10] 0 | [11] 0 | [12] 0 | [13] 0 | [14] 0 | [15] 0

Cc1cc(O)cc2c1C(=O)Oc1cc3c(c(O)c1O2)C(=O)OC3 [Variolaric acid]
inactive: [1] 0 | [2] 0 | [3] 0 | [4] 0 | [5] 0 | [6] 0 | [7] 0 | [8] 0 | [9] 0 | [10] 0 | [11] 0 | [12] 0 | [13] 0 | [14] 0 | [15] 0

COC(=O)c1c(C)cc(OC(=O)c2c(C)cc(O)c(C=O)c2O)c(C)c1O [Atranorin]
inactive: [1] 0 | [2] 0 | [3] 0 | [4] 0 | [5] 0 | [6] 0 | [7] 0 | [8] 0 | [9] 0 | [10] 0 | [11] 0 | [12] 0 | [13] 0 | [14] 0 | [15] 0

C[C@@H]1C(=O)O[C@H]2C[C@@]34[C@H]5C[C@@H](C(C)(C)C)[C@]36[C@@H](OC(=O)[C@@H]6O)O[C@@]4(C(=O)O5)[C@]21O [Ginkgolide A]
inactive: [1] 0 | [2] 0 | [3] 0 | [4] 0 | [5] 0 | [6] 0 | [7] 0 | [8] 0 | [9] 0 | [10] 0 | [11] 0 | [12] 0 | [13] 0 | [14] 0 | [15] 0

COc1ccc([C@@H]2Sc3ccccc3N(CCN(C)C)C(=O)[C@@H]2OC(C)=O)cc1 [diltiazem]
inactive: [1] 0 | [2] 0 | [3] 0 | [4] 0 | [5] 0 | [6] 0 | [7] 0 | [8] 0 | [9] 0 | [10] 0 | [11] 0 | [12] 0 | [13] 0 | [14] 0 | [15] 0

C[C@H](NCCc1ccc(O)cc1)[C@H](O)c1ccc(O)cc1 [ritodrine]
inactive: [1] 0 | [2] 0 | [3] 0 | [4] 0 | [5] 0 | [6] 0 | [7] 0 | [8] 0 | [9] 0 | [10] 0 | [11] 0 | [12] 0 | [13] 0 | [14] 0 | [15] 0

CNC[C@H](O)c1ccc(O)c(O)c1 [epinephrine]
inactive: [1] 0 | [2] 0 | [3] 0 | [4] 0 | [5] 0 | [6] 0 | [7] 0 | [8] 0 | [9] 0 | [10] 0 | [11] 0 | [12] 0 | [13] 0 | [14] 0 | [15] 0

O=C(/C=C/c1ccc(OCc2ccccc2)cc1)c1c(O)cc(OCc2ccccc2)cc1OCc1ccccc1 [4,2,4'-Tribenzyloxy-6'-hydroxychalcone]
inactive: [1] 0 | [2] 0 | [3] 0 | [4] 0 | [5] 0 | [6] 0 | [7] 0 | [8] 0 | [9] 0 | [10] 0 | [11] 0 | [12] 0 | [13] 0 | [14] 0 | [15] 0

O=S(=O)(NCCSSCCNS(=O)(=O)c1cc(Cl)ccc1Cl)c1cc(Cl)ccc1Cl
inactive: [1] 0 | [2] 0 | [3] 0 | [4] 0 | [5] 0 | [6] 0 | [7] 0 | [8] 0 | [9] 0 | [10] 0 | [11] 0 | [12] 0 | [13] 0 | [14] 0 | [15] 0

CN(C(=O)CCCOc1ccc2[nH]c(=O)ccc2c1)C1CCCCC1 [Cilostamide]
inactive: [1] 0 | [2] 0 | [3] 0 | [4] 0 | [5] 0 | [6] 0 | [7] 0 | [8] 0 | [9] 0 | [10] 0 | [11] 0 | [12] 0 | [13] 0 | [14] 0 | [15] 0
